Measurements reported in PubChem BioAssay (NCATS).
Records with an inconclusive call do not appear. Calls of active or inactive are those of the source. Calls come from the whole dose curve; as a rule, active = well fitted curve in the direction sought with a large enough effect; inconclusive = small, poorly fitted or top-dose-only effect, or another doubt; inactive = no such curve, though single readings can be large; an effect the other way counts as inactive or inconclusive.

Key:
CRL-7250 = normal cell line; assay: Cytotoxic Profiling of Annotated Libraries Using Quantitative High-Throughput Screening (AID 1296008); conditions: Five cell lines viability, CellTiter-Glo ATP luminescence, 48-72 h; max response: stronger effect = lower value; note: nearly all actives have a fitted effect of over 60% in size; for max response: % is set by controls: 0 for no effect and ±100 for the full control effect
Outline: (§1)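 Cytotoxicity was measured as CellTiter-Glo ATP luminescence, read after 10 min at room temperature. Compound treatment of the cells lasted 48 or 72 hr at 37 degrees Celsius in a qHTS format.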

HEK293 = assay: as above; conditions: Five cell lines viability, CellTiter-Glo ATP luminescence, 48-72 h; max response: stronger effect = lower value
Outline: as §1

HaCat [1] = assay: as above; conditions: Five cell lines viability, CellTiter-Glo ATP luminescence, 48-72 h; max response: stronger effect = lower value
Outline: as §1

KB-3-1 = assay: as above; conditions: Five cell lines viability, CellTiter-Glo ATP luminescence, 48-72 h; max response: stronger effect = lower value
Outline: as §1

NIH3T3 [2] = assay: as above; conditions: Five cell lines viability, CellTiter-Glo ATP luminescence, 48-72 h; max response: stronger effect = lower value
Outline: as §1

HACAT [3] = assay: qHTS assay to identify novel small-molecules to repurpose for Merkel cell carcinoma treatment (AID 1296009); conditions: MCC and control cell lines, CellTiter-Glo viability, 72 h; at 44.8 µM (top of the series) unless noted; note: nearly all actives have a fitted effect of over 60% in size
Outline: (§2)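 Cell viability, measured as CellTiter-Glo luminescence, was normalized between DMSO and no-cell wells. The cells had been exposed to 8- or 11-point compound dilutions for 72 hr at 37 degree celsius.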

NIH3T3 [4] = assay: as above; conditions: MCC and control cell lines, CellTiter-Glo viability, 72 h; at 44.8 µM (top of the series) unless noted
Outline: as §2

C33A = assay: Primary qHTS to identify gynecologic anti-cancer compounds using libraries of approved drugs and bioactive compounds (AID 1345084); conditions: Gynecologic cancer cell panel viability, ATPlite luminescence, 48 h; series mostly up to 57.5 µM; note: % is set by controls: 0 for no effect and ±100 for the full control effect; nearly all actives have a fitted effect of over 55% in size
Outline: (§3)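 Cells, 1,000 per well, were allowed to settle for 16 h at 37 C before compound addition. Five concentrations were tested for 48 h, and viability was read by ATPlite luminescence after 15 min at room temperature.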

CAOV3 = assay: as above; conditions: Gynecologic cancer cell panel viability, ATPlite luminescence, 48 h; series mostly up to 57.5 µM
Outline: as §3

CASKI = assay: as above; conditions: Gynecologic cancer cell panel viability, ATPlite luminescence, 48 h; series mostly up to 57.5 µM
Outline: as §3

Es-2 = assay: as above; conditions: Gynecologic cancer cell panel viability, ATPlite luminescence, 48 h; series mostly up to 57.5 µM
Outline: as §3

HeLa = assay: as above; conditions: Gynecologic cancer cell panel viability, ATPlite luminescence, 48 h; series mostly up to 57.5 µM
Outline: as §3

Hek293T = assay: as above; conditions: Gynecologic cancer cell panel viability, ATPlite luminescence, 48 h, control line for the selectivity index; series mostly up to 57.5 µM
Outline: as §3

JEG-3 = assay: as above; conditions: Gynecologic cancer cell panel viability, ATPlite luminescence, 48 h; series mostly up to 57.5 µM
Outline: as §3

OV90 = assay: as above; conditions: Gynecologic cancer cell panel viability, ATPlite luminescence, 48 h; series mostly up to 57.5 µM
Outline: as §3

PA-1 = assay: as above; conditions: Gynecologic cancer cell panel viability, ATPlite luminescence, 48 h; series mostly up to 57.5 µM
Outline: as §3

C/C(=C\CCC(C)CCO)C(=O)OC[C@H]1O[C@@H](O[C@@H]2OC=C(C(=O)O)[C@H]3CC[C@](C)(O)[C@@H]23)C(O)[C@@H](O)C1O (stereo partly drawn)
inactive: max response (CRL-7250) 3.02% | max response (HEK293) 4.12% | outcome (HaCat [1]) | outcome (KB-3-1) | outcome (NIH3T3 [2]) | outcome (HACAT [3]) inactive [at 17.4 µM] | outcome (NIH3T3 [4]) inactive [at 17.4 µM] | Potency (C33A) | Potency (CAOV3) | outcome (CASKI) | Potency (Es-2) | Potency (HeLa) | Potency (Hek293T) | Potency (JEG-3) | Potency (OV90) | Potency (PA-1)

COc1cc(C(CO)C(OC2OC(CO)C(O)C(O)C2O)c2ccc(O)c(OC)c2)ccc1O (stereo not drawn)
inactive: outcome (CRL-7250) | max response (HEK293) -2.64% | outcome (HaCat [1]) | max response (KB-3-1) 3.11% | outcome (NIH3T3 [2]) | outcome (HACAT [3]) inactive [at 17.4 µM] | outcome (NIH3T3 [4]) inactive [at 17.4 µM] | Potency (C33A) | Potency (CAOV3) | outcome (CASKI) | Potency (Es-2) | Potency (HeLa) | Potency (Hek293T) | Potency (JEG-3) | Potency (OV90)

C=C1CCC2C(C)(C)CC(=O)CC2(C)C1CCC(C)CCO (stereo not drawn)
inactive: max response (CRL-7250) -5.3% | max response (HEK293) 1.61% | outcome (HaCat [1]) | max response (KB-3-1) 0.95% | outcome (NIH3T3 [2]) | outcome (HACAT [3]) | outcome (NIH3T3 [4]) | Potency (C33A) | Potency (CAOV3) | outcome (CASKI) | Potency (Es-2) | Potency (HeLa) | Potency (Hek293T) | Potency (JEG-3) | Potency (OV90) | Potency (PA-1)

C/C=C(\C)C(=O)OC1CC2C(CC=C3CC(OC4CC(OC)C(OC5CC(OC)C(OC6CC(OC)C(OC7CC(OC)C(OC8CC(OC)C(OC9OC(CO)C(O)C(O)C9O)C(C)O8)C(C)O7)C(C)O6)C(C)O5)C(C)O4)CCC32C)C2(O)CCC(C(C)=O)C12C (stereo not drawn)
inactive: outcome (CRL-7250) | max response (HEK293) -12.4% | outcome (HaCat [1]) | max response (KB-3-1) 8.92% | outcome (NIH3T3 [2]) | outcome (HACAT [3]) inactive [at 9.27 µM] | outcome (NIH3T3 [4]) inactive [at 9.27 µM] | activity change, negative = cytotoxicity (C33A) 4.48% [at 6.55 µM] | activity change, negative = cytotoxicity (CAOV3) -9.87% [at 6.55 µM] | activity change, negative = cytotoxicity (CASKI) -6.32% [at 6.55 µM] | activity change, negative = cytotoxicity (Es-2) 2.25% [at 6.55 µM] | activity change, negative = cytotoxicity (HeLa) 6.7% [at 6.55 µM] | activity change, negative = cytotoxicity (Hek293T) -0.353% [at 6.55 µM] | activity change, negative = cytotoxicity (JEG-3) 3.01% [at 6.55 µM] | activity change, negative = cytotoxicity (OV90) -1.21% [at 6.55 µM] | activity change, negative = cytotoxicity (PA-1) -0.231% [at 6.55 µM]

O=C(/C=C/c1ccc(O)c(O)c1)OC[C@H]1O[C@@H](OC2CCCCC2O)[C@H](O)[C@@H](O)[C@@H]1O (stereo partly drawn)
inactive: outcome (CRL-7250) | max response (HEK293) -0.405% | outcome (HaCat [1]) | max response (KB-3-1) 1.68% | outcome (NIH3T3 [2]) | outcome (HACAT [3]) inactive [at 17.4 µM] | outcome (NIH3T3 [4]) inactive [at 17.4 µM] | Potency (C33A) | Potency (CAOV3) | outcome (CASKI) | Potency (Es-2) | Potency (HeLa) | Potency (Hek293T) | Potency (JEG-3) | Potency (OV90) | Potency (PA-1)

NCCCCN(Cc1nc2ccccc2[nH]1)[C@H]1CCCc2cccnc21
inactive: max response (CRL-7250) -5.02% | max response (HEK293) -0.584% | outcome (HaCat [1]) | max response (KB-3-1) 1.94% | outcome (NIH3T3 [2]) | outcome (HACAT [3]) inactive [at 17.4 µM] | outcome (NIH3T3 [4]) inactive [at 17.4 µM] | Potency (C33A) | Potency (CAOV3) | outcome (CASKI) | Potency (Es-2) | Potency (HeLa) | Potency (Hek293T) | Potency (JEG-3) | Potency (OV90) | Potency (PA-1)

COc1cc(/C=C/CO[C@@H]2O[C@H](CO)[C@@H](O)[C@H](O)[C@H]2O)cc(OC)c1O[C@@H]1O[C@H](CO)[C@@H](O)[C@H](O)[C@H]1O
inactive: max response (CRL-7250) -7.94% | max response (HEK293) -7.31% | outcome (HaCat [1]) | outcome (KB-3-1) | outcome (NIH3T3 [2]) | outcome (HACAT [3]) inactive [at 17.4 µM] | outcome (NIH3T3 [4]) inactive [at 17.4 µM] | Potency (C33A) | Potency (CAOV3) | outcome (CASKI) | Potency (Es-2) | Potency (HeLa) | Potency (Hek293T) | Potency (JEG-3) | Potency (OV90)

C=C(C(=O)OC)[C@]12O[C@@](C)(CC[C@@]3(O)/C(=C\C)C(=O)O[C@]3(C)C[C@@H]1OC(=O)C(CO)CN1CCCC1C(=O)O)CC2=O (stereo partly drawn)
inactive: outcome (CRL-7250) | max response (HEK293) -8.55% | outcome (HaCat [1]) | outcome (KB-3-1) | outcome (NIH3T3 [2]) | outcome (HACAT [3]) inactive [at 17.4 µM] | outcome (NIH3T3 [4]) inactive [at 17.4 µM] | Potency (C33A) | Potency (CAOV3) | outcome (CASKI) | Potency (Es-2) | Potency (HeLa) | Potency (Hek293T) | Potency (JEG-3) | Potency (OV90) | Potency (PA-1)

C/C(=C\C(=O)C[C@@]12C(=O)O[C@]3(C)CC[C@H]1C[C@H]23)C(N)=O
inactive: max response (CRL-7250) -61.5% | max response (HEK293) -18.5% | outcome (HaCat [1]) | outcome (KB-3-1) | outcome (NIH3T3 [2]) | outcome (HACAT [3]) | outcome (NIH3T3 [4]) | Potency (C33A) | Potency (CAOV3) | outcome (CASKI) | Potency (Es-2) | Potency (HeLa) | Potency (Hek293T) | Potency (JEG-3) | Potency (OV90) | Potency (PA-1)

COc1cccc(OC)c1-c1cc(C(=O)N[C@@H](CC(C)C)C(=O)O)nn1-c1ccnc2cc(Cl)ccc12
inactive: outcome (CRL-7250) | max response (HEK293) -1.22% | outcome (HaCat [1]) | outcome (KB-3-1) | outcome (NIH3T3 [2]) | outcome (HACAT [3]) | outcome (NIH3T3 [4]) | Potency (C33A) | Potency (CAOV3) | outcome (CASKI) | Potency (Es-2) | Potency (HeLa) | Potency (Hek293T) | Potency (JEG-3) | Potency (OV90) | Potency (PA-1)
